Laboratory results as given in the supplement of paper PMC10646978.
± gives the standard deviation.

Legend:
Conditions in all cases: modulator concentration 10 µM
[1] = test system: RAW-Dual (murine macrophage reporter line); experiment: NF-kB reporter (SEAP) activity fold change vs agonist alone; higher = enhanced NF-kB activity
Outline: (§1)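 RAW-Dual murine macrophage reporter cells were plated at 50 000 per well in 384-well plates, pin-transferred compound to 10 μM final, and pre-incubated for 1 hour at 37 °C before a PRR agonist was added and the cells incubated overnight. NF-κB activity was read from supernatant SEAP with QUANTI-Blue at 620 nm absorbance, and IRF activity from Lucia luciferase with QUANTI-Luc by luminescence. Each signal was expressed as fold change by dividing by the mean agonist-only control on the same plate. Two replicate plates were averaged, with errors obtained by propagation.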

[2] = test system: RAW-Dual (murine macrophage reporter line); experiment: IRF reporter (Lucia luciferase) activity fold change vs agonist alone; higher = enhanced IRF activity
Outline: as §1

[3] = test system: RAW-Dual (murine macrophage reporter line); experiment: viability score (confluency relative to resting cells, overnight) (fraction); higher = more viable, active = viable (0.7 or more)
Outline: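 RAW-Dual macrophages in 384-well plates were incubated overnight with compound, final concentration 10 μM. Confluency images from IncuCyte were processed in IncuCyte software into two masks covering all imaged wells. The viability score is each well's confluency relative to resting cells, and a compound met the cutoff when both masks exceeded 70% of resting cells.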

[4] = agonist: CpG ODN 1826 0.5 ug/mL

Row | SMILES | NF-kB reporter [1, 4] | NF-kB reporter ([1]; agonist: LPS 0.1 ug/mL) | NF-kB reporter ([1]; agonist: MPLA […]) | IRF reporter ([2]; agonist: 3'3'-cGAMP 10 ug/mL) | IRF reporter ([2]; agonist: LPS 0.1 ug/mL) | IRF reporter ([2]; agonist: MPLA […]) | viability score [3]
1 | N#CCCN(C1CCCCC1)S(=O)(=O)c1cccc2nsnc12 | 1.05 ± 0.083 | 0.826 ± 0.051 | 1.73 ± 0.58 | 0.867 ± 0.048 | 1.33 ± 0.077 | 1.28 ± 0.15 | 1.01 (active)
2 | CC(=C(C#N)C(=O)NCc1ccccc1)N(C)C | 0.808 ± 0.077 | 0.883 ± 0.1 | 1.08 ± 0.11 | 0.966 ± 0.045 | 1.22 ± 0.1 | 1.26 ± 0.17 | 1.02 (active)
3 | CCCOc1cccc(C(=O)Nc2scc(-c3ccccc3Cl)c2C(=O)OC)c1 | 0.817 ± 0.1 | 0.827 ± 0.039 | 1.05 ± 0.092 | 1.03 ± 0.059 | 1.54 ± 0.09 | 1.69 ± 0.2 | 1 (active)
4 | O=C(C=Cc1ccccc1)NC(NC(=S)Nc1cccc(O)c1)C(Cl)(Cl)Cl (centres undefined) | 0.835 ± 0.074 | 0.803 ± 0.1 | 0.972 ± 0.099 | 0.737 ± 0.024 | 1.25 ± 0.23 | 1.3 ± 0.28 | 1.03 (active)
5 | CN1CCc2c(sc3[nH]c(=S)n(CCc4ccccc4)c(=O)c23)C1 | 0.753 ± 0.063 | 0.814 ± 0.042 | 0.967 ± 0.11 | 0.778 ± 0.042 | 1.28 ± 0.083 | 1.39 ± 0.17 | 1.01 (active)
6 | COc1cc(C(=O)Nc2ccc(-c3ccc(N4CCC(C)CC4)nn3)cc2)cc(OC)c1OC | 0.862 ± 0.1 | 0.879 ± 0.073 | 0.754 ± 0.12 | 1.02 ± 0.087 | 1.26 ± 0.11 | 1.59 ± 0.12 | 0.913 (active)
7 | CCSc1nnc(NC(=O)C2CC3CCC2C3)s1 (centres undefined) | 0.941 ± 0.058 | 0.969 ± 0.06 | 0.884 ± 0.06 | 1.29 ± 0.098 | 1.4 ± 0.092 | 1.09 ± 0.1 | 0.94 (active)
8 | CCCNCC(O)COc1ccccc1C(=O)CCc1ccccc1 (centres undefined) | 0.639 ± 0.086 | 0.988 ± 0.098 | 1.21 ± 0.066 | 0.989 ± 0.07 | 0.948 ± 0.095 | 0.869 ± 0.16 | 0.826 (active)
9 | CCC(=O)c1ccc(N2CCCCCC2)c(F)c1 | 0.864 ± 0.067 | 0.96 ± 0.074 | 1.14 ± 0.16 | 1 ± 0.048 | 1.61 ± 0.1 | 2.1 ± 0.18 | 0.982 (active)
10 | CCOc1ccc(NC(=O)N2C3C=CCC2CC3)cc1 (centres undefined) | 1.09 ± 0.42 | 0.941 ± 0.055 | 1.04 ± 0.075 | 0.943 ± 0.054 | 0.921 ± 0.13 | 1.1 ± 0.1 | 0.814 (active)
11 | COC(=O)c1c(NC(=O)C2CCCCC2)sc2c1CC(C)(C)NC2(C)C | 1.12 ± 0.095 | 1.24 ± 0.1 | 1.47 ± 0.16 | 0.764 ± 0.08 | 1.06 ± 0.1 | 1.82 ± 0.38 | 0.419 (inactive)
12 | CC1=CCCC(=O)C2CC(C)(C)C2CC1 (centres undefined) | 0.95 ± 0.13 | 0.857 ± 0.11 | 0.89 ± 0.083 | 0.876 ± 0.031 | 1.05 ± 0.15 | 1.05 ± 0.3 | 1.05 (active)
13 | Cc1ccc(CN2C3=NCCCN3c3ccccc32)cc1.Cl | 0.294 ± 0.047 | 1.25 ± 0.13 | 1.32 ± 0.17 | 0.881 ± 0.026 | 1.27 ± 0.17 | 1.34 ± 0.2 | 0.999 (active)
14 | O=C(CCCn1c(=O)[nH]c2ccc(Br)cc2c1=O)NCC1CCCO1 (centres undefined) | 0.965 ± 0.081 | 1.05 ± 0.099 | 0.931 ± 0.043 | 0.957 ± 0.057 | 1.04 ± 0.063 | 0.94 ± 0.25 | 1.02 (active)
15 | c1ccc(-c2ccc(C(c3ccccc3)n3ccnc3)cc2)cc1 (centres undefined) | 0.825 ± 0.097 | 0.893 ± 0.083 | 1.22 ± 0.12 | 0.966 ± 0.044 | 1.31 ± 0.076 | 1.41 ± 0.15 | 1 (active)
16 | O=[N+]([O-])c1ccc(-n2cccc2C=NNc2nc(N3CCOCC3)nc(N3CCOCC3)n2)cc1 | 0.961 ± 0.42 | 1.09 ± 0.085 | 1.14 ± 0.13 | 0.691 ± 0.022 | 0.999 ± 0.1 | 1.25 ± 0.16 | 1 (active)
17 | O=S(=O)(NCc1ccc(-c2cccnc2)nc1)c1ccc(OC(F)(F)F)cc1 | 0.947 ± 0.068 | 1.01 ± 0.091 | 0.873 ± 0.058 | 0.961 ± 0.054 | 1.09 ± 0.066 | 1.16 ± 0.11 | 1.01 (active)
18 | O=C1NC(=O)C(=Cc2ccc(F)cc2)S1 | 0.667 ± 0.052 | 0.951 ± 0.062 | 0.91 ± 0.032 | 0.773 ± 0.16 | 1.02 ± 0.089 | 1.02 ± 0.16 | 0.988 (active)
19 | CCn1c(=O)c2c(nc(/C=C/c3ccc(OC)c(OC)c3)n2C)n(CC)c1=O | 1.56 ± 0.31 | 1.27 ± 0.33 | 1.14 ± 0.094 | 0.721 ± 0.044 | 1.21 ± 0.27 | 1.32 ± 0.26 | 0.986 (active)
20 | O=C1C(Cl)=C(N2CCCCC2)C(=O)N1c1ccc(Cl)c(Cl)c1 | 0.687 ± 0.14 | 1.07 ± 0.084 | 1 ± 0.15 | 0.911 ± 0.047 | 1.09 ± 0.11 | 1.22 ± 0.27 | 1 (active)
21 | Clc1nc(N2CCOCC2)nc(N(c2ccccc2)c2ccccc2)n1 | 0.889 ± 0.077 | 0.908 ± 0.086 | 1.08 ± 0.12 | 1.02 ± 0.049 | 1.41 ± 0.22 | 1.53 ± 0.42 | 1.03 (active)
22 | O=C1Cc2cc(NC(=O)c3ccc(OC(F)(F)F)cc3)ccc2N1 | 1.19 ± 0.083 | 0.929 ± 0.076 | 0.998 ± 0.068 | 0.643 ± 0.034 | 0.959 ± 0.059 | 0.99 ± 0.13 | 1 (active)
23 | CC(=O)N1CCN(c2ccc(OC[C@H]3CO[C@](Cn4ccnc4)(c4ccc(Cl)cc4Cl)O3)cc2)CC1 | 0.723 ± 0.072 | 1.06 ± 0.071 | 1.03 ± 0.025 | 0.925 ± 0.094 | 1.07 ± 0.15 | 1.07 ± 0.27 | 1 (active)
24 | Cc1ccc(-c2nn(-c3ccccc3)cc2C=C(C#N)C(N)=O)o1 | 1.04 ± 0.26 | 0.991 ± 0.081 | 1 ± 0.081 | 1.01 ± 0.041 | 1.22 ± 0.2 | 1.12 ± 0.11 | 0.966 (active)
25 | CCOC(=O)C1=C(Nc2ccccc2)SC(=Cc2ccc(O)c(OCC)c2)C1=O | 1.1 ± 0.093 | 1.03 ± 0.07 | 1.15 ± 0.18 | 1.1 ± 0.036 | 1.26 ± 0.12 | 1.12 ± 0.16 | 1.01 (active)
26 | O=C(NCCC(CCO)c1ccccc1)Nc1c(F)cccc1F (centres undefined) | 0.929 ± 0.078 | 1.02 ± 0.11 | 0.898 ± 0.041 | 0.972 ± 0.059 | 1.05 ± 0.084 | 0.978 ± 0.075 | 0.98 (active)
27 | Cc1ccc(NC(=O)CN2C(=O)c3ccccc3C2=O)c(C(=O)O)c1 | 0.789 ± 0.077 | 0.894 ± 0.057 | 1.05 ± 0.091 | 0.982 ± 0.049 | 1.32 ± 0.098 | 1.5 ± 0.18 | 1.02 (active)
